Records with an inconclusive call do not appear. Activity calls are given as the source filed them. Calls come from the whole dose curve; as a rule, active = well fitted cell-killing curve with a large enough effect; inconclusive = small, poorly fitted or top-dose-only effect; inactive = flat fitted curve, though single readings scatter.
Experiment: Vero cells viability qHTS for Zika virus inhibitors (AID 1347167)
Settings: cytotoxicity counter-screen (Zika); series mostly up to 45.9 µM; activity change, negative = cytotoxicity: at the top concentration
Summary of the method: (§1)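 To flag cytotoxic protease inhibitors, viability is measured by ATP-dependent luminescence (CellTiter Glo) after cells attached overnight receive compound for 24 to 48 hours in DMEM with 4% FBS.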
% is set by controls: 0 for no effect and ±100 for the full control effect.

| SMILES | activity change, negative = cytotoxicity |
| --- | --- |
| Cc1cccc(C(=O)NCN2CCN(c3ccccc3C#N)CC2)c1 | -1.58% (inactive) |
| CCc1ccc2c(-c3cccc(Cl)c3)nc(=O)n(CC)c2n1 | -5.3% (inactive) |
| Cn1c(=O)c2[nH]c(-c3ccc(S(=O)(=O)O)cc3)nc2n(C)c1=O | -1.84% (inactive) |
| CCCc1c(OCCCOc2ccc(OCC(=O)O)cc2)ccc(C(C)=O)c1O | -7.01% (inactive) |
| O=c1[nH]c(=S)[nH]c(-c2ccccc2)c1Cc1c(O)ccc2ccccc12 | -1.42% (inactive) |
| O=C1NC(=O)c2cc(Nc3ccccc3)c(Nc3ccccc3)cc21 | -10.6% (inactive) |
| CNC(=O)c1cc2c(cn1)[nH]c1ccccc12 | -6.55% (inactive) |

Experiment: HepG2 cells viability qHTS for Zika virus inhibitors (AID 1347168)
Settings: Zika counter-screen; series mostly up to 45.9 µM; activity change, negative = cytotoxicity: at the top concentration
Summary of the method: as §1

| SMILES | activity change, negative = cytotoxicity |
| --- | --- |
| Cc1cccc(C(=O)NCN2CCN(c3ccccc3C#N)CC2)c1 | -0.209% (inactive) |
| CCc1ccc2c(-c3cccc(Cl)c3)nc(=O)n(CC)c2n1 | -5.81% (inactive) |
| COc1cc(/C=C(\C#N)C(=O)Nc2nnc(C(F)(F)F)s2)ccc1OCc1ccc(C(F)(F)F)cc1C(F)(F)F | -10.3% (inactive) |
| Cn1c(=O)c2[nH]c(-c3ccc(S(=O)(=O)O)cc3)nc2n(C)c1=O | -1.4% (inactive) |
| CCCc1c(OCCCOc2ccc(OCC(=O)O)cc2)ccc(C(C)=O)c1O | 5.51% (inactive) |
| O=c1[nH]c(=S)[nH]c(-c2ccccc2)c1Cc1c(O)ccc2ccccc12 | -9.37% (inactive) |
| O=C1NC(=O)c2cc(Nc3ccccc3)c(Nc3ccccc3)cc21 | -14.1% (inactive) |
| CNC(=O)c1cc2c(cn1)[nH]c1ccccc12 | -6.31% (inactive) |
